Data on 37 molecules can be found in PubChem BioAssay (NCI).

This is part of a sample that, as a whole, favours compounds with a hit. Of some 83,000 tested, about 20% had one in any assay.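 Each cell line was grown in a 96-well plate and treated with one concentration of compound for 48 hours. Values below 10 were considered active.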 A number with no mark means an inactive call. Calls of active or inactive are those of the source.

The first assay has as its system PC-3 prostate. The assay is described as follows: NCI-60 one-dose screen, 48 h (100 = growth as untreated, 0 = no growth, -100 = all killed). The following applies: 10 µM unless noted.
Regarding `CCCOC(=O)c1c(C)n(C)c2scc[n+]12`, the growth is 75.6%.
On to `COc1cc(-c2nc3c(c(C)nc4c3nnn4-c3ccccc3)c(=O)o2)cc(OC)c1OC`, for which the growth is 104%.
As to `COC(=O)Nc1nc2ccc(C(=O)c3ccccc3N(C)C3COC3)cc2[nH]1`, the growth is 23%.
Still for that read-out and setting: the same measure for `COc1cc(Cn2ccc3c2-c2oncc2CC3)cc(OC)c1`: 57.9%.
Still for that read-out and setting: the same measure for `c1ccc(Nc2ncc3c(n2)-c2cccn2CC3)cc1`: 81.3%.
The same measure, in the same setting: the same measure for `N=c1c2c(=O)n3c(nc2nc2sc4ccc(Cl)cc4n12)-c1ccccc1Sc1ccccc1-3`: 11.2%; for `NC(=O)CC(NC(=O)COc1ccc(Cl)cc1Cl)C(=O)O` (configuration not stated): 94.2%; for `C=C(C)[C@@H]1CC[C@]2(COC(=O)c3ccccc3C(=O)O)CC[C@]3(C)[C@H](CC[C@@H]4[C@@]5(C)CCCNC(C)(C)[C@@H]5CC[C@]43C)[C@@H]12`: 20.8%.
Take `C/C=C(/C)C(=O)OC1C=C(CO)C(=O)C(OC(=O)/C(C)=C\C)C1C(C)C` (configuration not stated): the growth is -54.1% (active).
For the molecule `CC(=O)OC1CC2C3CCC4C[C@@H](NC(=O)C=C(C)C)CC[C@]4(C)C3CC[C@]2(C)[C@H]1C(C)N(C)C` (some centres not stated), the growth was 13.1%.
The same measure, in the same setting: the figure for `CC(=O)/C(=C/c1ccc(-c2ccccc2)cc1)C(=O)c1ccccc1` is 63.1%.

A further assay has as its system SK-MEL-5 melanoma. The assay is described as above. The following applies: 10 µM unless noted.
`Nc1ccc(S(=O)(=O)c2ccc(NO)cc2)cc1`: the growth is 102%.
On the same count and under the same terms, the figure for `COc1cc(NC(C)CCCN)c2nccc(C)c2c1OC` (configuration not stated) is 86.8%.
Still for that read-out and setting: the figure for `CCCC(=O)NNc1[nH]c(-c2cc(OC)c(OC)c(OC)c2)cc1C(=O)OCC` is 112%; for `CC(C)OC(=O)c1ccc2n1CCCc1cnc(Nc3ccccc3)nc1-2` it is 61.1%; for `COC(=O)c1ccc2[nH]c(O)c(C(=Nc3ccc(N(C)C(=O)CN4CCN(C)CC4)cc3)c3ccc(OC)cc3)c2c1` it is 28.5%.
The same measure, in the same setting: the same measure for `CC(=O)c1cc(Nc2cc(C)nc(N)n2)cc(C(C)=O)c1`: 100%.
Turning to `CCOC(=O)C1=C(C(F)(F)F)NC(=S)NC1CN1C(=O)c2ccccc2C1=O` (configuration not stated), the growth was 103%.
Same read-out and setting: the figure for `CC(C)OC(=O)[C@H](C)N[P@@](=O)(OC[C@@]1(C)O[C@@H](n2cc(F)c(N)nc2=O)C[C@@H]1O[P@](=O)(N[C@@H](C)C(=O)OC(C)C)Oc1ccccc1)Oc1ccccc1` is 90.6%; for `COc1ccc(Cn2cc3c(c2-c2ccccc2)CCc2cnoc2-3)cc1OC` it is 10.5%.
As to `CC1C(=O)CCCC1=O`, the growth is 106%.
Still for that read-out and setting: the same measure for `Brc1ccc(-c2nc3ccccc3s2)cc1`: 94.4%; for `O=C(Nc1cccc(Cn2c(=O)[nH]c3ccc(Oc4ncccn4)cc3c2=O)c1)c1ccc(Cl)cc1`: 12.6%; for `Cc1ccc(S(=O)(=O)Nc2cccc(Cn3c(=O)[nH]c4ccc(Oc5ncccn5)cc4c3=O)c2)cc1`: 53.8%.
Still for that read-out and setting: the figure for `CC1(C)Oc2cc3oc(=O)ccc3cc2C[C@@H]1OCCOS(=O)(=O)c1ccc(C#N)cc1` is 93.6%; for `COC1NC(Cl)=C(C#N)C(C#N)(C#N)C1(C)C` (configuration not stated) it is 111%; for `COc1ccccc1C(=O)Nc1cccc(-c2cc(=O)c3c(OC)c(OC)c(OC)cc3o2)c1` it is 25%.
For the molecule `C=C(NC(=O)[C@H](C(C)C)N(C)c1cccc2[nH]ccc12)C(=O)OC`, the growth is 99.4%.
The same measure, in the same setting: the figure for `Cc1nc2c(nnn2-c2ccccc2)c2nc(-c3ccccc3)oc(=O)c12` is 104%.
In the case of `CCCCCCCCCC[N+](C)(C)C`, the growth is -13.6% (active).
Regarding `CCOC(=O)c1ccc2n1CCCc1cnc(NC(C)=O)nc1-2`, the growth is 100%.
As for `O=S(=O)(O)c1ccc2c(c1)Sc1cc(S(=O)(=O)O)ccc1O2`, the growth was 112%.
Still for that read-out and setting: the same measure for `COc1cc(/C=C/C(=O)c2ccc(F)cc2)ccc1OCCCCOc1cc2c(cc1OC)C(=O)N1CCCC1C=N2` (configuration not stated): -99.7% (active); for `COC(=O)C(C)[C@H]1CC[C@@H]2[C@]1(C)CC=C1[C@]23C=C[C@]2(C[C@@H](OC(C)=O)CC[C@]12C)C(C(=O)OC)C3C(=O)OC` (some centres not stated): 60.6%; for `COc1ccc2cnc(N)c(C#Cc3cc(C(=O)Nc4ccc(CN5CCN(C)CC5)c(C(F)(F)F)c4)cnc3C)c2c1`: 34.6%.
Take `COc1cccc2c1nc1cccc(OC)c1[n+]2[O-]`: the growth was 62%.
On the same count and under the same terms, the figure for `O=C1/C(=N\c2cc(=O)[nH]n2S(=O)(=O)c2ccccc2)Nc2ccccc21` is 98.6%.
